Test results from PubChem BioAssay.
For some assays here: Measured potencies and affinities stand elsewhere. Active and inactive are the calls of the source.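 The calls were made as follows, unless noted: active = calcium signal cut by more than 3 SD below the full-agonist control yet still positive, in both repeats and the earlier primary screen; inactive = the rest.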

Tests used:
[1] = test system: TRPC4 beta (transient receptor potential cation channel C4), mouse; assay: activators of mouse TRPC4 channel, confirmation, cell-based, Fluo4 calcium, HEK293 TRPC4beta/mu-opioid, duplicates, 10 µM (AID 2426;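 active = fluorescence ratio normalized to control raised more than 50% in primary screen plus both repeat runs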;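 as to activation: percent rise of integrated ratio over buffer wells lacking compound which define 0%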); conditions: Fluo4 calcium fluorescence, at 10 µM; hits give high values
[2] = test system: transient receptor potential cation channel C4 beta (TRPC4), mouse; assay: activators of mouse TRPC4 channel, confirmation, cell-based, second round, Fluo4, HEK293 TRPC4beta/mu-opioid, 1 µM (AID 2461;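 active = primary screen active and over 50% activation in each of two duplicate runs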;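 as to activation: 0% = wells without test compound as baseline of integrated fluorescence ratio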); conditions: Fluo4 calcium fluorescence, at 1 µM; hits give high values
[3] = test system: TRPC4 (transient receptor potential cation channel C4 beta), mouse; assay: positive allosteric modulators of mouse TRPC4, confirmation, cell-based, second round, Fluo-4, HEK293 TRPC4beta/mu-opioid, 1 µM (AID 2554;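 active = primary screen hit whose fluorescence ratio, in both repeats, exceeds the weak agonist control mean by 3 SD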); conditions: DAMGO EC20, Fluo-4 calcium flux, at 1 µM; hits give high values
[4] = test system: TRPC4 beta (transient receptor potential cation channel C4), mouse; assay: positive allosteric modulators of mouse TRPC4, confirmation, cell-based, Fluo-4, HEK293 TRPC4beta/mu-opioid (AID 2555;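 active = primary screen hit whose calcium fluorescence ratio, in both repeats, exceeds the weak agonist control mean by 3 SD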); conditions: DAMGO EC20, Fluo-4 calcium flux, at 10 µM; hits give high values
[5] = biological target: Short transient receptor potential channel 4 (Mus musculus) (UniProt Q9QUQ5); assay: inhibitors of mouse TRPC4 channel, confirmation, cell-based, Fluo4, HEK293 TRPC4beta/mu-opioid (AID 2636); conditions: DAMGO, Fluo4 calcium flux, at 10 µM; hits give high values
[6] = biological target: Short transient receptor potential channel 4 (Mus musculus) (UniProt Q9QUQ5); assay: inhibitors of mouse TRPC4 channel, confirmation, cell-based, second round, Fluo4, HEK293 TRPC4beta/mu-opioid, 1 µM (AID 2637;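 active = calcium signal ratio cut to more than 3 SD under the fully stimulated control mean yet still positive, in both repeats and the primary screen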); conditions: Fluo4 calcium flux, DAMGO, at 1 µM; hits give high values
[7] = biological target: Short transient receptor potential channel 4 (Mus musculus) (UniProt Q9QUQ5); assay: mouse TRPC4 channel activators, dose response, cell-based, HEK293 TRPC4/mu-opioid, Fluo-4 calcium (AID 434937;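 active = primary screen activator hit with a dose response curve and TRPC4 channel activation at any tested dose; inactive = no activation, no dose response, or not a primary hit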)
[8] = biological target: Short transient receptor potential channel 4 (Mus musculus) (UniProt Q9QUQ5); assay: mouse TRPC4 channel inhibitors, dose response, cell-based, HEK293 TRPC4/mu-opioid, Fluo-4 calcium (AID 434942;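 active = primary screen inhibitor hit that blocks the TRPC4 channel at some tested dose, yielding a dose curve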)
[9] = biological target: Short transient receptor potential channel 6 (Mus musculus) (UniProt Q61143); assay: inhibition of mouse TRPC6 channel, confirmation, selectivity assay for TRPC4 inhibitor project, cell-based, HEK293, membrane potential dye, duplicate (AID 434948;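 active = active in primary screen and both duplicates, each dropping signal beyond three positive-control SD with fluorescence still positive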); conditions: HEK293 TRPC6, membrane potential dye fluorescence, at 10 µM, stimulated with maximal-effect acetylcholine; hits give high values
[10] = biological target: Short transient receptor potential channel 6 (Mus musculus) (UniProt Q61143); assay: activation of mouse TRPC6 channel, confirmation, selectivity assay for TRPC4 activator project, cell-based, HEK293, membrane potential dye, duplicate (AID 434950;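 active = membrane potential signal rise above negative control mean plus 3 SD in both duplicates, also active in the earlier TRPC4 screen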;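 as to activation: 0% = buffer only wells and 100% = acetylcholine maximal-effect wells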); conditions: HEK293 TRPC6, membrane potential fluorescence, at 10 µM; hits give high values
[11] = biological target: Short transient receptor potential channel 6 (Mus musculus) (UniProt Q61143); assay: TRPC6 potentiation by TRPC4 potentiator hits, confirmation, selectivity assay for TRPC4 potentiator project, HEK293 cells, membrane potential dye, duplicate (AID 434952;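 active = compound raising the membrane signal above positive-control mean plus 3 SD in both repeats, and a primary screen hit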); conditions: HEK293 TRPC6, membrane potential dye fluorescence, at 10 µM, maximal acetylcholine added after compound; hits give high values
[12] = biological target: Short transient receptor potential channel 4 (Mus musculus) (UniProt Q9QUQ5); assay: calcium flux activators in TRPC4/5HT1a cells, counter-screen for TRPC4 activator project, cell-based, second counter screen, HEK293 TRPC4/5HT1a, Fluo-4 (AID 434977;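 active = calcium signal rise above buffer-control mean plus 5 SD in both duplicates, and also a hit in the primary screen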;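 as to activation: plate controls were assay buffer for no effect and maximal serotonin response for full effect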); conditions: Fluo-4 calcium flux, at 10 µM; hits give high values
[13] = calcium flux inhibitors in TRPC4/5HT1a cells, confirmation, counter-screen for TRPC4 inhibitor project, cell-based, second counter screen, HEK293 TRPC4/5HT1a, Fluo-4 (AID 434978;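 active = primary screen active whose calcium signal fell more than 3 SD beyond the full-serotonin control mean in both duplicate plates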;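 also: serotonin given first at submaximal then at maximal dose after compound preincubation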); conditions: Fluo-4 calcium flux, at 10 µM, serotonin added to trigger calcium flux; hits give high values
[14] = test system: TRPC4 (mouse), co-expressed with 5HT1a in HEK293; assay: calcium flux potentiators in TRPC4/5HT1a cells, confirmation, counter-screen for TRPC4 potentiator project, cell-based, second counter screen, HEK293 TRPC4/5HT1a, Fluo-4 (AID 434979;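 active = signal rise over 3 SD above mean of control wells given weak agonist, in both repeats and first screen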); conditions: Fluo-4 calcium flux, at 10 µM, serotonin added at its EC20 dose; hits give high values
[15] = calcium flux activation in mu-opioid HEK293 cells, confirmation, counter-screen for TRPC4 activator project, cell-based, HEK293 mu-opioid receptor line (AID 449723;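 active = hit in primary screen, with calcium signal over 5 SD above buffer well mean in both duplicates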;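 also: counter screen cells carry the mu-opioid receptor alone and lack TRPC4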); conditions: Fluo-4 calcium fluorescence, at 10 µM; hits give high values
[16] = calcium flux enhancement in mu-opioid HEK293 cells, confirmation, counter-screen for TRPC4 allosteric potentiator project, cell-based, HEK293 mu-opioid receptor line (AID 449724;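 active = calcium signal rise more than 3 SD above the low-dose agonist control mean, in both duplicate plates and the primary screen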); conditions: Fluo-4 calcium flux, at 10 µM, compound added before EC20 DAMGO stimulus; hits give high values
[17] = biological target: Short transient receptor potential channel 4 (Mus musculus) (UniProt Q9QUQ5); assay: TRPC4 positive allosteric modulators, dose response, cell-based, HEK293 TRPC4/mu-opioid, Fluo-4 calcium, EC20 DAMGO (AID 434941;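 active = earlier screen potentiator hit that boosts the TRPC4 ion channel at some dose, with a dose response; inactive = no potentiation, no dose response, or not a prior hit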;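 also: calcium entry triggered by an EC20 dose of DAMGO at the co-expressed mu-opioid receptor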)
[18] = thallium flux activation in parental CHO cells, counter-screen for KCNQ1 potentiator project (AID 493006;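 active = duplicate-averaged activation above buffer control mean plus 5 SD of those controls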;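 also: fluorescence ratio of max minus min over baseline after K+ and Tl+ depolarization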); conditions: parental CHO-K1 cells, FluxOR thallium flux, at 10 µM; hits give high values
[19] = biological target: Potassium voltage-gated channel subfamily KQT member 1 (Homo sapiens) (UniProt P51787); assay: KCNQ1 potassium channel potentiators, confirmation, FluxOR thallium flux, CHO cells, duplicates (AID 493007;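 active = potentiation averaged over duplicate wells exceeding buffer-only control mean by more than 3 SD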;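 also: 0% = buffer-only wells and 100% = R-L3 activator control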); conditions: KCNQ1 cell line, FluxOR thallium flux fluorescence, at 10 µM; hits give high values, % of reference activator effect, buffer zero
[20] = biological target: Potassium voltage-gated channel subfamily KQT member 2 (Rattus norvegicus) (UniProt O88943); assay: rat KCNQ2 channel potentiation, selectivity assay for KCNQ1 potentiator project, KCNQ2-CHO-K1 cells (AID 493009;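 active = mean duplicate potentiation above the buffer control mean plus 5 SD of buffer wells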;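 also: assay conditions were tuned for KCNQ1 rather than KCNQ2 modulators; signal is max minus min fluorescence divided by baseline after thallium stimulus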); conditions: FluxOR thallium flux fluorescence, at 10 µM; hits give high values, scaled: buffer 0, activator control 100
Chain of Potassium voltage-gated channel subfamily KQT member 2 (Rattus norvegicus) (O88943 whole entry, looked up): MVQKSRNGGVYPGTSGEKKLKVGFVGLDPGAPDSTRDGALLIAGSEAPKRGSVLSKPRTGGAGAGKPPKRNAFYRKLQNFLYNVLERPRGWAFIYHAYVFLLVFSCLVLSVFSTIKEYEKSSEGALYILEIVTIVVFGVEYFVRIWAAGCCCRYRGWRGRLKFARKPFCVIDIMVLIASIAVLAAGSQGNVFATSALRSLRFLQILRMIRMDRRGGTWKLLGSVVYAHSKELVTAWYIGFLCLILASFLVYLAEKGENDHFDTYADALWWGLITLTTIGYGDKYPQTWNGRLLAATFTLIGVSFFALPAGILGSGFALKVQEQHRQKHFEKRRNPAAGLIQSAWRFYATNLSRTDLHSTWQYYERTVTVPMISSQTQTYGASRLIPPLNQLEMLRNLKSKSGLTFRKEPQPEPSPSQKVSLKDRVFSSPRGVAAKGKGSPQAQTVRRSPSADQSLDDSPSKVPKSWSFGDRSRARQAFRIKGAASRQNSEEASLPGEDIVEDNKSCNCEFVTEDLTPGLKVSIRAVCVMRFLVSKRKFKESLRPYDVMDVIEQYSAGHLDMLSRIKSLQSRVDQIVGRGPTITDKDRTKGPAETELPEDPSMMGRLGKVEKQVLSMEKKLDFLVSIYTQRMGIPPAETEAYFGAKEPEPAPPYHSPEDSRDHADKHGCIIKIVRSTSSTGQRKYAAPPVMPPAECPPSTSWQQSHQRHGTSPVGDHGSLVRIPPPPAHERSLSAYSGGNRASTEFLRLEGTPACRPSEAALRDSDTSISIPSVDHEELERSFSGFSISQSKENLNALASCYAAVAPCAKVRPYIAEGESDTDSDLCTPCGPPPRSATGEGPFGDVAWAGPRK

Chain of Short transient receptor potential channel 6 (Mus musculus) (Q61143 whole entry, looked up): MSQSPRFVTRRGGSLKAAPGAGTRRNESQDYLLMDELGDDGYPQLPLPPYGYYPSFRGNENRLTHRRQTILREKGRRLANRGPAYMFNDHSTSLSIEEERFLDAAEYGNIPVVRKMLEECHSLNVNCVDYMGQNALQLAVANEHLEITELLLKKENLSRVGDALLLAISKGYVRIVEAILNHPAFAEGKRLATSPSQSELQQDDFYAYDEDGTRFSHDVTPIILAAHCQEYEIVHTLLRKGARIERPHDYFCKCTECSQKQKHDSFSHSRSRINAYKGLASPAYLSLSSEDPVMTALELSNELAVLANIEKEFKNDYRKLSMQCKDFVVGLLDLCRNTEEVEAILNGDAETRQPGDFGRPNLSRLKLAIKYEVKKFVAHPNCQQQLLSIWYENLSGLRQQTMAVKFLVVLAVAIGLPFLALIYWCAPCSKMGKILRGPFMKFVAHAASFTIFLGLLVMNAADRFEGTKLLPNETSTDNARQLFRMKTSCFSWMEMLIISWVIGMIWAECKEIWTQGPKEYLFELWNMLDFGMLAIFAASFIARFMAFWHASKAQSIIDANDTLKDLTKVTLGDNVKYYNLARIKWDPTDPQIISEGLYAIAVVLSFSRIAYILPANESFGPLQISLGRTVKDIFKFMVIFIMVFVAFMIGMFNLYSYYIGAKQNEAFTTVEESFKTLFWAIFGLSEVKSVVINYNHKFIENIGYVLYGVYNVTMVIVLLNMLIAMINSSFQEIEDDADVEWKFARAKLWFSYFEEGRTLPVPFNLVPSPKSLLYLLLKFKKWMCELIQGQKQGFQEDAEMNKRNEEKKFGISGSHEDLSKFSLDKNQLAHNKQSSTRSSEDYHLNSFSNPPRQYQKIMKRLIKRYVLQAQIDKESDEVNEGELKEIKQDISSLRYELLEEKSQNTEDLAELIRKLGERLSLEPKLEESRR
Chain of Short transient receptor potential channel 4 (Mus musculus) (Q9QUQ5 whole entry, looked up): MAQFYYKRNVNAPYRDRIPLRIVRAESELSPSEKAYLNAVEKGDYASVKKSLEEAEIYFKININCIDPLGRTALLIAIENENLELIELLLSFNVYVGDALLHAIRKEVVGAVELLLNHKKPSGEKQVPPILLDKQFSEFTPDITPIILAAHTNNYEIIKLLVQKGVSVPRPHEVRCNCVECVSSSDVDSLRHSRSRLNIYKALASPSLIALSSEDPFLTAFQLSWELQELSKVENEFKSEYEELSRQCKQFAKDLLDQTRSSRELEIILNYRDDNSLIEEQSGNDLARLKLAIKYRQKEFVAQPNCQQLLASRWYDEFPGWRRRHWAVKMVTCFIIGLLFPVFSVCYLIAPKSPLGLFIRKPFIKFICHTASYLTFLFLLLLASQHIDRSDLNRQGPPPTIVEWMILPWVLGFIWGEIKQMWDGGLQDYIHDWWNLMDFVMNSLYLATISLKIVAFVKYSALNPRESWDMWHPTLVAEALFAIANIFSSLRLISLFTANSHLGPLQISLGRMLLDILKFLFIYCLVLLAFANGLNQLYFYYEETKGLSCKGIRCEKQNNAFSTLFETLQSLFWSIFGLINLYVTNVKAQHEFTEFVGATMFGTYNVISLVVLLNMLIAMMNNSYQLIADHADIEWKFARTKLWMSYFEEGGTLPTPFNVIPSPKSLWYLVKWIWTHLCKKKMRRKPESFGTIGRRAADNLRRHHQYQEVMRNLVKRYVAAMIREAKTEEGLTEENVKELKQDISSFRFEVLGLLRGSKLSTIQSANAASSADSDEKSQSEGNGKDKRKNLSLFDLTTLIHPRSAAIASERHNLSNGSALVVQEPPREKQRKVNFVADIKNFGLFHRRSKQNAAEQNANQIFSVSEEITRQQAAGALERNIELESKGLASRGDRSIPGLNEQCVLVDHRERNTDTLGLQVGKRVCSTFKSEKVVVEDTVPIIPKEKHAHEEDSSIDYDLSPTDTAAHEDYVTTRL
Chain of Potassium voltage-gated channel subfamily KQT member 1 (Homo sapiens) (P51787 whole entry, looked up): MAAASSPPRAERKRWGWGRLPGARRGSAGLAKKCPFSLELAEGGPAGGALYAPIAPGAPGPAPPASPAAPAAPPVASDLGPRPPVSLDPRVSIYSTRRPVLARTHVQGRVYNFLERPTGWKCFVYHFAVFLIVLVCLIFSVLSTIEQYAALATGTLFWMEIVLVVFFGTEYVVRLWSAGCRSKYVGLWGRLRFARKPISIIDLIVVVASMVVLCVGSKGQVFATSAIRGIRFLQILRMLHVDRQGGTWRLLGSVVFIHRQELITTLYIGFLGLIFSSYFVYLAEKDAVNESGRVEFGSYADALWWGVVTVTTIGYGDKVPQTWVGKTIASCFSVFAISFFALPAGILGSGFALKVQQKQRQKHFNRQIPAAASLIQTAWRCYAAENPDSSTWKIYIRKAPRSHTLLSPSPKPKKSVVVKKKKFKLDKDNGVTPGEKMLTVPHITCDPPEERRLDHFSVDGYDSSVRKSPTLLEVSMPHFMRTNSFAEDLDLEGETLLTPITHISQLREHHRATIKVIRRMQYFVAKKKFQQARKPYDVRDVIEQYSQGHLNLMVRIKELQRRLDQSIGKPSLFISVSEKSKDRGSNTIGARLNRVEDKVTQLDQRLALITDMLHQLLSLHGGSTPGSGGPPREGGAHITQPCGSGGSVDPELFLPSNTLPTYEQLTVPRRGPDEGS

Cc1ccc(/C=N/NC(=O)NC2CCCCC2)o1
active: potentiation [3] 10% | potentiation [4] 54% | potentiation [14] 69.9%
inactive: outcome [1] | outcome [2] | outcome [5] | outcome [6] | outcome [7] | outcome [8] | outcome [9] | outcome [10] | outcome [11] | outcome [12] | outcome [13] | outcome [15] | outcome [16]

CC1CN(C)C(C)c2c1oc1ccc(N)cc21 (configuration not stated)
active: activation [1] 226% | activation [2] 73%
inactive: outcome [3] | outcome [4] | outcome [5] | outcome [6] | outcome [17] | outcome [8] | outcome [9] | outcome [10] | outcome [11] | outcome [12] | outcome [13] | outcome [14] | outcome [15] | outcome [16]

O=C(c1cccc([N+](=O)[O-])c1)N1CCCC(C(=O)N2CCCCCC2)C1 (configuration not stated)
inactive: outcome [1] | outcome [2] | outcome [3] | outcome [4] | outcome [5] | outcome [6] | outcome [7] | outcome [8] | outcome [9] | outcome [10] | outcome [11] | outcome [12] | outcome [13] | outcome [14] | outcome [15] | outcome [16]

Cc1cccc(Cn2c(N3CCN(c4ccccc4)CC3)nc3c2c(=O)n(C)c(=O)n3C)c1
inactive: outcome [1] | outcome [2] | outcome [3] | outcome [5] | outcome [6] | outcome [7] | outcome [8] | outcome [9] | outcome [10] | outcome [11] | outcome [12] | outcome [13] | outcome [15] | outcome [16]
active: potentiation [4] 71% | potentiation [14] 59.2%

Cc1sc2ncnc(NCC(c3ccco3)N(C)C)c2c1C (configuration not stated)
active: activation [1] 202% | activation [2] 116% | activation [12] 91.1%
inactive: outcome [3] | outcome [4] | outcome [5] | outcome [6] | outcome [17] | outcome [8] | outcome [9] | outcome [10] | outcome [11] | outcome [13] | outcome [14] | outcome [15] | outcome [16]

Cc1cccc(/C=N/NC(=O)c2cc(Br)ccc2O)n1
active: potentiation [3] 24% | potentiation [4] 46% | potentiation [14] 100% | activation [18] 140% | potentiation [19] 48% | potentiation [20] 182%
inactive: outcome [1] | outcome [2] | outcome [5] | outcome [6] | outcome [7] | outcome [8] | outcome [9] | outcome [10] | outcome [11] | outcome [12] | outcome [13] | outcome [15] | outcome [16]

Cc1ccc(-c2nnc(N3CCC(C)CC3)c3ccccc23)cc1C
active: potentiation [3] 7% | potentiation [4] 127% | potentiation [14] 60.2%
inactive: outcome [1] | outcome [2] | outcome [5] | outcome [6] | outcome [7] | outcome [8] | outcome [9] | outcome [10] | outcome [11] | outcome [12] | outcome [13] | outcome [15] | outcome [16]

Clc1cc(Cl)cc(C2=NC(Cc3ccccc3)CO2)c1 (configuration not stated)
active: activation [1] 110% | activation [10] 25% | activation [12] 30.6%
inactive: outcome [2] | outcome [3] | outcome [4] | outcome [5] | outcome [6] | outcome [17] | outcome [8] | outcome [9] | outcome [11] | outcome [13] | outcome [14] | outcome [15] | outcome [16]

Cc1cccc(/C=N/NC(=O)c2cccc(Cl)c2)n1
active: potentiation [4] 79% | potentiation [14] 83.4%
inactive: outcome [1] | outcome [2] | outcome [3] | outcome [5] | outcome [6] | outcome [7] | outcome [8] | outcome [9] | outcome [10] | outcome [11] | outcome [12] | outcome [13] | outcome [15] | outcome [16]

C=CCn1c(/N=C/c2ccc(N(C)C)cc2)nc2ccccc21
inactive: outcome [2] | outcome [3] | outcome [5] | outcome [6] | outcome [17] | outcome [8] | outcome [9] | outcome [11] | outcome [13]
active: activation [1] 148% | potentiation [4] 24% | activation [10] 159% | activation [12] 44.6% | potentiation [14] 10.4% | activation [15] 103% | activation [16] 1320%

O=[N+]([O-])c1cc(C(F)(F)F)ccc1NC1CCN(Cc2ccccc2)C1 (configuration not stated)
inactive: outcome [1] | outcome [2] | outcome [3] | outcome [4] | outcome [5] | outcome [6] | outcome [7] | outcome [8] | outcome [9] | outcome [10] | outcome [11] | outcome [12] | outcome [13] | outcome [15] | outcome [16]
active: potentiation [14] 23.9%

COc1ccc(F)cc1CN1CCN(C(=O)CCC(=O)Nc2nnc(C(C)C)s2)CC1
active: activation [10] 41.5%
inactive: outcome [1] | outcome [2] | outcome [3] | outcome [4] | outcome [5] | outcome [6] | outcome [17] | outcome [8] | outcome [9] | outcome [11] | outcome [12] | outcome [13] | outcome [14] | outcome [15] | outcome [16]

CCn1c(O)c(N=NC(=O)c2cccc(S(=O)(=O)N3CCCCC3)c2)c2ccccc21
inactive: outcome [1] | outcome [2] | outcome [3] | outcome [4] | outcome [5] | outcome [6] | outcome [7] | outcome [8] | outcome [9] | outcome [10] | outcome [11] | outcome [12] | outcome [13] | outcome [15] | outcome [16]
active: potentiation [14] 6.79%

O=C(Nc1ccccc1)C1=C[C@H](C2CCCCC2)C[C@H](OCc2ccc(CO)cc2)O1
inactive: outcome [1] | outcome [2] | outcome [3] | outcome [5] | outcome [6] | outcome [7] | outcome [8] | outcome [9] | outcome [10] | outcome [11] | outcome [12] | outcome [13] | outcome [15] | outcome [16]
active: potentiation [4] 85% | potentiation [14] 124%
